Data published in PubChem BioAssay AID1159580 (chemical genetic matrix, 2015).
Values joined by “and” are separate entries in the source; they are usually repeats but may differ in a detail not shown here. Identical values can stand only once. The campaign covered roughly 5,500 compounds. About 2,000 (36%) were called active. Inconclusive results (about 18%) are left out. Cut-off read from the data, not from the text of the source: active = normalized growth mostly below about 0.91 (no sharp cut-off); inconclusive = no clear call, values can overlap the other calls; inactive = mostly above about 0.92. This is one part of the list.

Test: chemical genetic growth profiling, strain panel (AID 1159580);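 note: tested at 20 µM; growth read once vehicle control cultures reached saturation at 30 °C; 1 = growth at the plate median or of vehicle wells; lower values mean less growth of the strain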
Settings: S. cerevisiae deletion strains, growth OD

Measured: normalized growth

Cn1c(=O)[nH]c2ncn(C)c2c1=O
inactive: locus YAL013W, strain DEP1, stronger effect = lower value 1.01 | locus YAL021C, strain ccr4, stronger effect = lower value 1.06 | locus YAL026C, strain drs2, stronger effect = lower value 0.985 | locus YAL030W, strain snc1, stronger effect = lower value 0.981 | locus YAL040C, strain CLN3, stronger effect = lower value 0.958 | locus YBL061C, strain skt5, stronger effect = lower value 0.99 | locus YBR009C, strain hhf1, stronger effect = lower value 0.995 | locus YBR021W, strain FUR4, stronger effect = lower value 1.04 | locus YBR023C, strain chs3, stronger effect = lower value 1 | locus YBR171W, strain sec66, stronger effect = lower value 0.95 | locus YBR229C, strain ROT2, stronger effect = lower value 1.01 | locus YBR231C, strain swc5, stronger effect = lower value 0.962 | locus YBR279W, strain paf1, stronger effect = lower value 0.993 | locus YCL011C, strain gbp2, stronger effect = lower value 0.966 | locus YCL016C, strain dcc1, stronger effect = lower value 1.03 | locus YCL029C, strain bik1, stronger effect = lower value 0.996 | locus YCL061C, strain MRC1 (second series), stronger effect = lower value 1.01 | locus YCL061C, strain MRC1, stronger effect = lower value 0.995 | locus YCL069W, strain vba3, stronger effect = lower value 0.968 | locus YCR088W, strain abp1, stronger effect = lower value 0.966 | locus YDL005C, strain med2, stronger effect = lower value 0.962 | locus YDL035C, strain GPR1, stronger effect = lower value 1.02 | locus YDL040C, strain nat1, stronger effect = lower value 0.962 | locus YDL074C, strain BRE1, stronger effect = lower value 1.05 | locus YDL101C, strain DUN1, stronger effect = lower value 1.01 | locus YDL134C, strain PPH21, stronger effect = lower value 1.02 | locus YDL185W, strain tfp1, stronger effect = lower value 0.996 | locus YDL192W, strain arf1, stronger effect = lower value 0.993 | locus YDR001C, strain nth1, stronger effect = lower value 0.968 | locus YDR069C, strain doa4, stronger effect = lower value 0.949 | locus YDR101C, strain arx1, stronger effect = lower value 1 | locus YDR137W, strain rgp1, stronger effect = lower value 0.988 | locus YDR150W, strain NUM1, stronger effect = lower value 1.02 and 0.997 | locus YDR159W, strain sac3, stronger effect = lower value 0.939 | locus YDR162C, strain NBP2, stronger effect = lower value 1 | locus YDR195W, strain ref2 0.95 | locus YDR297W, strain sur2, stronger effect = lower value 0.959 | locus YDR318W, strain mcm21, stronger effect = lower value 0.992 | locus YDR334W, strain swr1, stronger effect = lower value 0.975 | locus YDR335W, strain msn5, stronger effect = lower value 0.978 | locus YDR363W, strain ESC2, stronger effect = lower value 1.01 | locus YDR388W, stronger effect = lower value 0.989 | locus YDR392W, strain spt3, stronger effect = lower value 0.937 | locus YDR502C, strain sam2, stronger effect = lower value 0.993 | locus YEL003W, strain gim4, stronger effect = lower value 0.972 | locus YEL037C, strain rad23, stronger effect = lower value 0.968 | locus YEL061C, strain CIN8 (second series), stronger effect = lower value 0.959 | locus YEL061C, strain CIN8, stronger effect = lower value 1.01 | locus YER002W, strain NOP16, stronger effect = lower value 1.01 | locus YER015W, strain faa2, stronger effect = lower value 0.98 | locus YER016W, strain bim1, stronger effect = lower value 0.967 | locus YER110C, stronger effect = lower value 0.996 | locus YER111C, strain swi4, stronger effect = lower value 0.98 | locus YER155C, strain BEM2 (second series), stronger effect = lower value 0.959 | locus YER155C, strain BEM2, stronger effect = lower value 1.02 | locus YER167W, strain BCK2, stronger effect = lower value 1.01 | locus YFR010W, strain ubp6, stronger effect = lower value 0.962 | locus YGL078C, strain dbp3, stronger effect = lower value 0.989 | locus YGL086W, strain mad1, stronger effect = lower value 1 | locus YGL167C, strain pmr1, stronger effect = lower value 0.982 | locus YGL173C, strain kem1, stronger effect = lower value 0.97 | locus YGL227W, strain vid30, stronger effect = lower value 0.967 | locus YGL240W, strain doc1, stronger effect = lower value 0.958 | locus YGL248W, strain PDE1, stronger effect = lower value 1.01 | locus YGL253W, strain hxk2, stronger effect = lower value 0.958 | locus YGR078C, strain PAC10, stronger effect = lower value 1.02 and 0.978 | locus YGR135W, strain pre9, stronger effect = lower value 0.992 | locus YGR229C, strain SMI1, stronger effect = lower value 1.02 | locus YGR252W, strain gcn5, stronger effect = lower value 0.981 | locus YHR013C, strain ard1, stronger effect = lower value 0.986 | locus YHR027C, strain rpn1, stronger effect = lower value 0.98 | locus YHR030C, strain SLT2, stronger effect = lower value 1 | locus YHR079C, strain IRE1 (second series), stronger effect = lower value 0.987 | locus YHR094C, strain hxt1, stronger effect = lower value 0.992 | locus YHR129C, strain ARP1, stronger effect = lower value 1.02 | locus YHR142W, strain chs7, stronger effect = lower value 0.987 | locus YHR200W, strain rpn10, stronger effect = lower value 0.993 | locus YIL066C, strain RNR3, stronger effect = lower value 1.01 | locus YIL073C, strain SPO22, stronger effect = lower value 1 | locus YIL125W, strain kgd1, stronger effect = lower value 0.994 | locus YIR030C, strain dcg1, stronger effect = lower value 1 | locus YJL092W, strain hpr5, stronger effect = lower value 0.971 | locus YJL095W, strain BCK1 (second series), stronger effect = lower value 0.973 | locus YJL095W, strain BCK1, stronger effect = lower value 1.02 | locus YJL115W, strain asf1, stronger effect = lower value 0.969 | locus YJL129C, strain trk1, stronger effect = lower value 0.967 | locus YJL134W, strain LCB3, stronger effect = lower value 1 | locus YJL154C, strain vps35, stronger effect = lower value 0.969 | locus YJL164C, strain tpk1, stronger effect = lower value 1 | locus YJL166W, strain qcr8, stronger effect = lower value 0.972 | locus YJL168C, strain set2, stronger effect = lower value 0.99 | locus YJL187C, strain SWE1 (second series), stronger effect = lower value 1.01 | locus YJL187C, strain SWE1, stronger effect = lower value 0.986
